Experimental data: PubChem BioAssay (EPA / NIEHS)
Several values for one entry are separate records, joined by “and”; a condition that tells them apart may be missing. Identical values can stand only once. Results filed as inconclusive are left out. A structure can be active in one record and inactive in another. Activity calls are given as the source filed them. Rule for the calls, unless noted: active = hit-call score of the fitted dose curve at least 0.9, where 1 is the maximum; inconclusive = response in the unintended direction; inactive = score below 0.9.

How the values were obtained:
[1] = molecular target: human Peroxisome Proliferator-activated Receptor alpha (PPARa), PPARA (gene 5465) (UniProt Q07869); assay: ATG_PPARa_TRANS: Attagene TRANS-FACTORIAL HepG2 Assay for human Peroxisome Proliferator-activated Receptor alpha (PPARa) (AID 2283001);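 for AC50: potency for gain of reporter signal over DMSO so agonist or activator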
In short: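 Exposure: 24 h, transiently transfected HepG2 cells. Endpoint: GAL4-UAS reporter mRNA, RT-PCR with capillary electrophoresis fluorescence. Baseline: DMSO; increases fitted.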

[2] = read-out: Intercellular Adhesion Molecule 1 (ICAM1), ICAM1 (gene 3383); assay: BSK_3C_ICAM1: BioMAP Diversity Plus: 3C Assay for Intercellular Adhesion Molecule 1 (ICAM1) Biomarker Activity (AID 2283003; active = hit-call score of the fitted dose curve at least 0.9, where 1 is the maximum; inactive = score below 0.9); settings: primary human endothelial cells (HUVEC); actives raise or lower the signal
In short: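 ELISA read-out of ICAM-1; HUVEC (primary human), 3C system, 24 h post-dosing; bidirectional fit vs DMSO baseline.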

[3] = molecular target: human Retinoic Acid Receptor beta (RARb), RARB (gene 5915) (UniProt P10826); assay: ATG_RARb_TRANS: Attagene TRANS-FACTORIAL HepG2 Assay for human Retinoic Acid Receptor beta (AID 2283004)
In short: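 Readout is reporter mRNA induction: RNA reverse-transcribed, PCR-amplified, FAM-labelled, HpaI-cut and resolved by capillary electrophoresis. Transiently transfected HepG2 cells carrying exogenous NR–Gal4 chimeras were dosed for 24 h; activity fitted upward relative to DMSO.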

[4] = molecular target: Retinoic acid receptor alpha (Homo sapiens) (UniProt P10276); assay: ATG_RARa_TRANS: Attagene TRANS-FACTORIAL HepG2 Assay for human Retinoic Acid Receptor alpha (RARa) (AID 2283005);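 for AC50: potency for increased reporter signal meaning RARa activation over DMSO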
In short: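 HepG2 cells transiently transfected with multiple reporter units expressing chimeric RARα-GAL4 fusion, with GAL4-UAS-driven reporters. After 24 h compound exposure, reporter mRNA induction quantified by RT-PCR and capillary electrophoresis with fluorescent labeling; gain-of-signal fitted relative to DMSO control.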

[5] = BSK_3C_Proliferation: Cell Proliferation Assessment in the BioMAP Diversity Plus: 3C Assay (AID 2283006; active = hit-call score of the fitted dose curve at least 0.9, where 1 is the maximum; inactive = score below 0.9;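 for AC50: potency may reflect either rise or fall in cell number versus DMSO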); settings: primary human endothelial cells (HUVEC)
In short: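 HUVEC, sub-confluent; 48 h chemical exposure; 10% TCA fix, 0.1% SRB stain, A560 total protein. Gain or loss of signal fitted both directions vs DMSO control.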

[6] = molecular target: Peroxisome proliferator-activated receptor gamma (Homo sapiens) (UniProt P37231); assay: ATG_PPARg_TRANS: Attagene TRANS-FACTORIAL HepG2 Assay for human Peroxisome Proliferator-activated Receptor-gamma (PPARg) (AID 2283007)
In short: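 After 24 h of chemical exposure, transfected HepG2 cells carrying PPARγ-Gal4 chimera reporter constructs are lysed for RNA. Reporter transcripts are measured by RT-PCR and capillary electrophoresis with fluorescent labelling, and gain of signal is fitted versus DMSO.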

[7] = molecular target: Nuclear receptor subfamily 1 group I member 2 (Homo sapiens) (UniProt O75469); assay: ATG_PXR_TRANS: Attagene TRANS-FACTORIAL HepG2 Assay for human Pregnane X Receptor (PXR) (AID 2283008)
In short: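 HepG2 transfected (FuGene 6) with GAL4-UAS reporter units + PXR-Gal4 chimera; dosed 24 h. Total RNA → oligo(dT) RT → PCR → 6-FAM primer extension → HpaI cut → CE. Gain-of-signal vs DMSO.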

[8] = molecular target: human Retinoic Acid Receptor gamma (RARg), RARG (gene 5916) (UniProt P13631); assay: ATG_RARg_TRANS: Attagene TRANS-FACTORIAL HepG2 Assay for human Retinoic Acid Receptor gamma (RARg) (AID 2283009);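 for AC50: AC50 is for reporter induction above DMSO meaning RARg activation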
In short: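 Readout: reporter transcript levels via RT-PCR, 6-FAM primer-extension labelling, HpaI digestion and capillary electrophoresis. Cells: HepG2 carrying transfected RARg-GAL4 chimera plus UAS reporter set. Dosing 24 h; DMSO negative control.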

[9] = molecular target: human RAR-related Orphan Receptor beta (RORb), RORB (gene 6096) (UniProt Q92753); assay: ATG_RORb_TRANS: Attagene TRANS-FACTORIAL HepG2 Assay for human RAR-related Orphan Receptor beta (RORb) (AID 2283010)
In short: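 HepG2, transient MRTU transfection (GAL4-UAS reporters, exogenous NR-Gal4 chimeras); 24 h compound exposure; total RNA → RT-PCR → 6-FAM primer extension → HpaI digest → CE fluorescence. Positive direction vs DMSO baseline.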

[10] = molecular target: human RAR-related Orphan Receptor gamma (RORg), RORC (gene 6097) (UniProt P51449); assay: ATG_RORg_TRANS: Attagene TRANS-FACTORIAL HepG2 Assay for human RAR-related Orphan Receptor gamma (RORg) (AID 2283011)
In short: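 Transient MRTU transfection of HepG2 (TRANS format, exogenous NR-Gal4 chimera). 24 h dosing. Total RNA → oligo(dT) RT → PCR → 6-FAM labelling → HpaI cut → CE. Gain vs DMSO.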

[11] = molecular target: Retinoic acid receptor RXR-alpha (Homo sapiens) (UniProt P19793); assay: ATG_RXRa_TRANS: Attagene TRANS-FACTORIAL HepG2 Assay for human Retinoid X Receptor alpha (RXRa) (AID 2283012)
In short: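 Read-out: fluorescent reporter-transcript fragments quantified by capillary electrophoresis after RT-PCR. Transiently transfected HepG2 cells carrying GAL4-UAS reporters and NR-GAL4 chimeras were exposed to chemical for 24 h; activity scored as increase over DMSO.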

[12] = molecular target: human Retinoid X Receptor beta (RXRb), RXRB (gene 6257) (UniProt P28702); assay: ATG_RXRb_TRANS: Attagene TRANS-FACTORIAL HepG2 Assay for human Retinoid X Receptor beta (RXRb) (AID 2283013)
In short: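 Read-out: reporter mRNA induction via RT-PCR plus capillary electrophoresis fluorescence, analysed as signal increase relative to DMSO. Cells were human HepG2, transiently transfected with GAL4-UAS reporter constructs and chimeric receptor-Gal4 fusions, dosed for 24 h.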

[13] = molecular target: human Thyroid Receptor alpha (THRa1), THRA (gene 7067) (UniProt P10827); assay: ATG_THRa1_TRANS: Attagene TRANS-FACTORIAL HepG2 Assay for human Thyroid Receptor alpha (THRa1) (AID 2283014)
In short: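 Transient HepG2 transfection, NR-Gal4 chimera driving GAL4-UAS reporters; 24 h compound exposure; total RNA, oligo(dT) RT, PCR, fluorescent primer extension, capillary electrophoresis. Upward direction vs DMSO control.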

[14] = read-out: E-selectin (Homo sapiens) (UniProt P16581); assay: BSK_3C_Eselectin: BioMAP Diversity Plus: 3C Assay for Eselectin Biomarker Activity (AID 2283015; active = hit-call score of the fitted dose curve at least 0.9, where 1 is the maximum; inactive = score below 0.9); settings: primary human endothelial cells (HUVEC); actives raise or lower the signal
In short: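 HUVEC, 3C stimulation; compound exposure 24 h; E-selectin by ELISA; gain- or loss-of-signal fitted bidirectionally vs DMSO baseline.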

[15] = read-out: Interleukin-1 alpha (IL1a), IL1A (gene 3552); assay: BSK_BE3C_IL1a: BioMAP Diversity Plus: BE3C Assay for Interleukin-1 alpha (IL1a) Biomarker Activity (AID 2283016; active = hit-call score of the fitted dose curve at least 0.9, where 1 is the maximum; inactive = score below 0.9); settings: primary human bronchial epithelial cells; actives raise or lower the signal
In short: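 ELISA read-out of IL-1a from human lung bronchial epithelial primary cells, 24 h post-dose. Gain or loss of signal fitted relative to DMSO negative control.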

[16] = read-out: Monocyte Chemoattractant Protein-1 (MCP1), CCL2 (gene 6347); assay: BSK_3C_MCP1: BioMAP Diversity Plus: 3C Assay for Monocyte Chemoattractant Protein-1 (MCP1) Biomarker Activity (AID 2283017; active = hit-call score of the fitted dose curve at least 0.9, where 1 is the maximum; inactive = score below 0.9); settings: primary human endothelial cells (HUVEC); actives raise or lower the signal
In short: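 HUVEC, 3C system; 24 h chemical exposure; MCP-1 by ELISA; bidirectional curve fit vs DMSO baseline.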

[17] = read-out: Monocyte Chemoattractant Protein-1 (MCP1), CCL2 (gene 6347); assay: BSK_4H_MCP1: BioMAP Diversity Plus: 4H Assay for Monocyte Chemoattractant Protein-1 (MCP1) Biomarker Activity (AID 2283018; active = hit-call score of the fitted dose curve at least 0.9, where 1 is the maximum; inactive = score below 0.9); settings: primary human endothelial cells (HUVEC); actives raise or lower the signal
In short: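 HUVEC primary cells, 24 h post-dose, MCP-1 by ELISA. Gain or loss of signal fitted bidirectionally vs DMSO baseline. Cytotoxicity: SRB stain (0.1% after 10% TCA fixation), read 560 nm, parallel cultures.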

[18] = read-out: Human Leukocyte Antigen - DR isotype (HLADR), HLA-DRA (gene 3122); assay: BSK_3C_HLADR: BioMAP Diversity Plus: 3C Assay for Human Leukocyte Antigen - DR isotype (HLADR) Biomarker Activity (AID 2283019; active = hit-call score of the fitted dose curve at least 0.9, where 1 is the maximum; inactive = score below 0.9); settings: primary human endothelial cells (HUVEC); actives raise or lower the signal
In short: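 HUVEC, 3C stimulation, 24 h post-dose; HLA-DR by ELISA; bidirectional curve fit vs DMSO baseline; gain or loss of signal scored.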

[19] = read-out: Interleukin-8 (IL8), CXCL8 (gene 3576); assay: BSK_3C_IL8: BioMAP Diversity Plus: 3C Assay for Interleukin-8 (IL8) Biomarker Activity (AID 2283020; active = hit-call score of the fitted dose curve at least 0.9, where 1 is the maximum; inactive = score below 0.9); settings: primary human endothelial cells (HUVEC); actives raise or lower the signal
In short: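 HUVEC, 3C stimulation; 24 h compound exposure; IL-8 read by ELISA; gain or loss of signal fitted relative to DMSO control.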

Measured: AC50

Sequence of human Retinoid X Receptor beta (RXRb), RXRB (gene 6257) (P28702 whole entry, looked up, the tested form may be a part): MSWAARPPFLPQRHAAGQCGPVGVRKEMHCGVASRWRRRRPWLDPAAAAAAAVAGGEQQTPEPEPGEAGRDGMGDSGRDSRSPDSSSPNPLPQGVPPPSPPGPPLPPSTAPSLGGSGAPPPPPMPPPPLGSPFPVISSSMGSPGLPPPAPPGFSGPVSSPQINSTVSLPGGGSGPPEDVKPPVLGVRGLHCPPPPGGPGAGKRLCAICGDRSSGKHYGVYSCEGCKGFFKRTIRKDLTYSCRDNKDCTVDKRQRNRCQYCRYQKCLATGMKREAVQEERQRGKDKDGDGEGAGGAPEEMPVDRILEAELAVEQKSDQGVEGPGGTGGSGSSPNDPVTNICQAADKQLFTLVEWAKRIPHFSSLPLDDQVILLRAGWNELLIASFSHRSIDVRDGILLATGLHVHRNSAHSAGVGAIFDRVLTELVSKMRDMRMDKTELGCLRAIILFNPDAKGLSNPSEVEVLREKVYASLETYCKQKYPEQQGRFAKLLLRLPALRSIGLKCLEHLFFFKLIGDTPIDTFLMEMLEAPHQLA
Sequence of human Retinoic Acid Receptor gamma (RARg), RARG (gene 5916) (P13631 whole entry, looked up, the tested form may be a part): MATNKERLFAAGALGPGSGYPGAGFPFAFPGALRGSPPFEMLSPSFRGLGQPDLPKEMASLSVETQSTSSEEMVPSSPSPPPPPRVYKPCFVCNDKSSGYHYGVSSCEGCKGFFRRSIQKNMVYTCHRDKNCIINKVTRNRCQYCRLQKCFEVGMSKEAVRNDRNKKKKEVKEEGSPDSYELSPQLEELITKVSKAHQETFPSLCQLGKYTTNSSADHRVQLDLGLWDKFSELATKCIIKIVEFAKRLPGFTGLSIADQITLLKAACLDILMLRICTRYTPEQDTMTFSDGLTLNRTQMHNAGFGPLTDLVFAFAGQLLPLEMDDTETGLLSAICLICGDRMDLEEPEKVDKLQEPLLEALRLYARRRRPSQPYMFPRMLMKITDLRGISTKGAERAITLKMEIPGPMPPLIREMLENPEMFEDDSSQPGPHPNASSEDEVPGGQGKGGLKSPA
Sequence of Peroxisome proliferator-activated receptor gamma (Homo sapiens) (P37231 whole entry, looked up, the tested form may be a part): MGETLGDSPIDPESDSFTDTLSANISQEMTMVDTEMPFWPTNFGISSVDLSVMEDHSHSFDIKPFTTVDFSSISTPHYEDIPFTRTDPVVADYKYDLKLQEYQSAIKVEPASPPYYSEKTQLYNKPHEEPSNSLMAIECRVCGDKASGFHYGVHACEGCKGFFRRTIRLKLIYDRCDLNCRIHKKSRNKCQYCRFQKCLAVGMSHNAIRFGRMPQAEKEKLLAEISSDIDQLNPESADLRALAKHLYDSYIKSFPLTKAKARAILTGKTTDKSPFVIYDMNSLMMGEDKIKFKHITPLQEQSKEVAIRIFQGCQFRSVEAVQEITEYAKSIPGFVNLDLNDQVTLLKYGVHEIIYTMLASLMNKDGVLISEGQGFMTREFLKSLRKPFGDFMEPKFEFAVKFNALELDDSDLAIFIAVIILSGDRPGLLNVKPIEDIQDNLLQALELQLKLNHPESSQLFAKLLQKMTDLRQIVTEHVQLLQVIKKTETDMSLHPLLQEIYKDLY
Sequence of human Peroxisome Proliferator-activated Receptor alpha (PPARa), PPARA (gene 5465) (Q07869 whole entry, looked up, the tested form may be a part): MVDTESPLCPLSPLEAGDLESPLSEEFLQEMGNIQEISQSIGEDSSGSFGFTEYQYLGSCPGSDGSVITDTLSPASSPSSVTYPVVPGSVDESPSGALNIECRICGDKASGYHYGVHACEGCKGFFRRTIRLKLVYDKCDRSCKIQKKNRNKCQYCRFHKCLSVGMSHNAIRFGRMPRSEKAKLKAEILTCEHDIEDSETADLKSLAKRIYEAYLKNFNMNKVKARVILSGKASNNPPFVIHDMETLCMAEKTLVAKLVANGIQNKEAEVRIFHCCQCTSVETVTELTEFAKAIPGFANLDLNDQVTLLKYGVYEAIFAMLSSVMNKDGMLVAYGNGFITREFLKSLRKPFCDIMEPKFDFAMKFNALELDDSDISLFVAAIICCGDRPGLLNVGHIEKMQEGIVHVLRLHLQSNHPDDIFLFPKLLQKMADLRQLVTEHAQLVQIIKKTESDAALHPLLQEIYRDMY
Sequence of human Retinoic Acid Receptor beta (RARb), RARB (gene 5915) (P10826 whole entry, looked up, the tested form may be a part): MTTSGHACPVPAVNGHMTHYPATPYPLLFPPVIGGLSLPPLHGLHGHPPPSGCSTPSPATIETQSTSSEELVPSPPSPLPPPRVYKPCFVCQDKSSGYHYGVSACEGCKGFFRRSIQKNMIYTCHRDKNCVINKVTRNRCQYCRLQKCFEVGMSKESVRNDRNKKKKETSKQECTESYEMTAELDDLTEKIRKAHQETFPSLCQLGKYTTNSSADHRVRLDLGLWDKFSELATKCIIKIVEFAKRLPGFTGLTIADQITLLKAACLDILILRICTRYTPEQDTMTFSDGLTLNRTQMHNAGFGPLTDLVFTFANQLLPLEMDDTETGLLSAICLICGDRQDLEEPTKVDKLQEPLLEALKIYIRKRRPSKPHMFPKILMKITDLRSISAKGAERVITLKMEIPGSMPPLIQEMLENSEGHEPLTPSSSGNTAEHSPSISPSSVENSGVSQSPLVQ
Sequence of Nuclear receptor subfamily 1 group I member 2 (Homo sapiens) (O75469 whole entry, looked up, the tested form may be a part): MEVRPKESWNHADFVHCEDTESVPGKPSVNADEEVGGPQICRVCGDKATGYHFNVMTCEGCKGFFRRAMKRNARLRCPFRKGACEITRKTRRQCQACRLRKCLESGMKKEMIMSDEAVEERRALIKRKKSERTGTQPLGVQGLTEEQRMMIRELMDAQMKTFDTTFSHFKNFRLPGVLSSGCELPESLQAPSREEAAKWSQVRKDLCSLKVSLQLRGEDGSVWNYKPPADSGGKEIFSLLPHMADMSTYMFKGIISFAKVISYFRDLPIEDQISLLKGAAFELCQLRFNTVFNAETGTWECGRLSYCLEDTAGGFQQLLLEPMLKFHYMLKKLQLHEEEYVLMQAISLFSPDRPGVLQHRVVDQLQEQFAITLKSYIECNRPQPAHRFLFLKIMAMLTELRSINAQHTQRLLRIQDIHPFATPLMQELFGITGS
Sequence of human Thyroid Receptor alpha (THRa1), THRA (gene 7067) (P10827 whole entry, looked up, the tested form may be a part): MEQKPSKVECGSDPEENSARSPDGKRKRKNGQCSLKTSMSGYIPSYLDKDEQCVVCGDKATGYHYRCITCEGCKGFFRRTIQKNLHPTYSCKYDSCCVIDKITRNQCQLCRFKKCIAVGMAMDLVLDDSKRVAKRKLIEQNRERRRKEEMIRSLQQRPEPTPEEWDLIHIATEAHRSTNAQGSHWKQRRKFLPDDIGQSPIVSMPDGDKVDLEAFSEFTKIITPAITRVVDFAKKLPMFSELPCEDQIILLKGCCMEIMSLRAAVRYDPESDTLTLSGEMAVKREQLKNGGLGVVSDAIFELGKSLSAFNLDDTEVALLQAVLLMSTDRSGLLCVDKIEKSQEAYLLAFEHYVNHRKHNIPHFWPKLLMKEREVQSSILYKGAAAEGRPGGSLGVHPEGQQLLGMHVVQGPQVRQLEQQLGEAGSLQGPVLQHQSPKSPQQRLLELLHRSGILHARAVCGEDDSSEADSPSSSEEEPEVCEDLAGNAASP
Sequence of E-selectin (Homo sapiens) (P16581 whole entry, looked up): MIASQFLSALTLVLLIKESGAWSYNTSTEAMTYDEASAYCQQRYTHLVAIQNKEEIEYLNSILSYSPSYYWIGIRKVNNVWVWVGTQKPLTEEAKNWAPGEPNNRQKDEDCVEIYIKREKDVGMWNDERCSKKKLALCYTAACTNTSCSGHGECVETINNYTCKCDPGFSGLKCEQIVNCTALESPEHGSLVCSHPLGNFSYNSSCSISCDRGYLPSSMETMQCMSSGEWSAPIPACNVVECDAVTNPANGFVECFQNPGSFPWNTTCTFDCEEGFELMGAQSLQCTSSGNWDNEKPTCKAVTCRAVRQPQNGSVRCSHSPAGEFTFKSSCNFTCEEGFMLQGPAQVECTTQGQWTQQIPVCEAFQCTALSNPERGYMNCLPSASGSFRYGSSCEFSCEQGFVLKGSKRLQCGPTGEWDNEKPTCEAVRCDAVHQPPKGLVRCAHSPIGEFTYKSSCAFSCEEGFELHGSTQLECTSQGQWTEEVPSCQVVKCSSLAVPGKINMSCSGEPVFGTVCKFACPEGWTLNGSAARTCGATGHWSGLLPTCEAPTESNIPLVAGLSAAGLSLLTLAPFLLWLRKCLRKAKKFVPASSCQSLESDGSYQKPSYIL
Sequence of human RAR-related Orphan Receptor gamma (RORg), RORC (gene 6097) (P51449 whole entry, looked up, the tested form may be a part): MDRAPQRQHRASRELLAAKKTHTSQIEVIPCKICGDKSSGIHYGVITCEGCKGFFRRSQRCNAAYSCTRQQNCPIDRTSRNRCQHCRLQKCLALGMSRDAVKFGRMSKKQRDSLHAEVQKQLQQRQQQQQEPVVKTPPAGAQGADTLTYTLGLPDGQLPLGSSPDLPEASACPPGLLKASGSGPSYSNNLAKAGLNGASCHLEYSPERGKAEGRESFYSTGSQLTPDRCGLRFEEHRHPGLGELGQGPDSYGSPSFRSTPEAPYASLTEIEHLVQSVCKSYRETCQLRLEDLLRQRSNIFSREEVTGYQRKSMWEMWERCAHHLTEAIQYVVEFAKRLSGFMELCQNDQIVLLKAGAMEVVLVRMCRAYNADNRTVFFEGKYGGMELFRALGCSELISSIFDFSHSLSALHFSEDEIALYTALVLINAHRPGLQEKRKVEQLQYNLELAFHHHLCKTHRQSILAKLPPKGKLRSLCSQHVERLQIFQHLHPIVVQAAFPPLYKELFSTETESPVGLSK
Sequence of Retinoic acid receptor alpha (Homo sapiens) (P10276 whole entry, looked up, the tested form may be a part): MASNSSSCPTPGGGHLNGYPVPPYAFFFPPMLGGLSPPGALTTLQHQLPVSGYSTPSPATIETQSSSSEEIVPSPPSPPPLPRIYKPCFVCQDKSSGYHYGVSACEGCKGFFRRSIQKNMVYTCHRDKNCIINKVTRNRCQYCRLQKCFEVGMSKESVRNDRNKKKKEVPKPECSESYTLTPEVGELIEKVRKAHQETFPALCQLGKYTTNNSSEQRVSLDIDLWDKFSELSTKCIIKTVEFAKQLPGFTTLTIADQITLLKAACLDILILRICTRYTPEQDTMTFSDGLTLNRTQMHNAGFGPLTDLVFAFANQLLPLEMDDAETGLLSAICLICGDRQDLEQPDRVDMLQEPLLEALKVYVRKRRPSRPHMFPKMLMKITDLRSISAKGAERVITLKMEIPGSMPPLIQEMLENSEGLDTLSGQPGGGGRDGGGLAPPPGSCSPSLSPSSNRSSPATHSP

CCCCCCCCCCCCCC[N+](C)(C)C
inactive: [1] | [3] | [4] | [6] | [7] | [8] | [9] | [10] | [11] | [12] | [13]
active: [2] 7.59 µM | [4] 48.5 µM | [5] 1.73 µM | [6] 26.6 µM | [8] 36.6 µM | [13] 26.7 µM | [14] 8.8 µM | [15] 3.83 µM | [16] 2.17 µM | [17] 1.69 µM | [18] 2.1 µM | [19] 6.77 µM

CC1=C(/C=C/C(C)=C/C=C/C(C)=C/C(=O)O)C(C)(C)CCC1
active: [1] 100 µM | [5] 32.8 µM | [6] 29.6 µM and 10.1 µM | [7] 19.8 µM | [14] 20 µM | [18] 19.6 µM
inactive: [1] | [2] | [3] | [7] | [8] | [13] | [15] | [16] | [17] | [19]

N#C[C@@H]1CC(F)(F)CN1C(=O)CNC1CC2CCC(C1)N2c1ncccn1 (stereo partly drawn)
active: [16] 4.85 µM | [18] 2.58 µM | [19] 7.55 µM
not listed: [1] | [4] | [6] | [8] | [13]
inactive: all other assays above
